An excerpt weighted towards active compounds, which were near 0.83% of everything screened.
NCOA3 inh: inhibitors of human steroid receptor coactivator 3 (SRC3). inhibition, % at 3.6 µM. AID 588352. Q9Y6Q9. actives 0.17% (n = 360,000). HEK293 GAL4-SRC3 luciferase reporter, luminescence;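 active = inhibition above a per-campaign cutoff, the mean of all compounds plus 3 SD, cut at about 60% in these data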;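 note: higher means less SRC3-driven luciferase light from the GAL4 reporter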
Gli-Sufu antag: antagonists of Gli-Sufu signaling. Sufu-KO-LIGHT fibroblasts, Gli luciferase reporter luminescence. inhibition, % at 5 µM. actives 0.74% (n = 340,000). AID 588413;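 active = inhibition above about 55%, limit read from the data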
SRC2 inh: human SRC2 (NCOA2) inhibition | Q15596 | HEK293 GAL4-SRC2 luciferase reporter, luminescence | inhibition, % at 9 µM | actives 0.17% (n = 370,000);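 active = inhibition above the mean inhibition of all tested compounds plus 3 SD, set per campaign, cut at about 52% in these data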
Target sequence (Q15596 whole entry, looked up, the tested form may be a part): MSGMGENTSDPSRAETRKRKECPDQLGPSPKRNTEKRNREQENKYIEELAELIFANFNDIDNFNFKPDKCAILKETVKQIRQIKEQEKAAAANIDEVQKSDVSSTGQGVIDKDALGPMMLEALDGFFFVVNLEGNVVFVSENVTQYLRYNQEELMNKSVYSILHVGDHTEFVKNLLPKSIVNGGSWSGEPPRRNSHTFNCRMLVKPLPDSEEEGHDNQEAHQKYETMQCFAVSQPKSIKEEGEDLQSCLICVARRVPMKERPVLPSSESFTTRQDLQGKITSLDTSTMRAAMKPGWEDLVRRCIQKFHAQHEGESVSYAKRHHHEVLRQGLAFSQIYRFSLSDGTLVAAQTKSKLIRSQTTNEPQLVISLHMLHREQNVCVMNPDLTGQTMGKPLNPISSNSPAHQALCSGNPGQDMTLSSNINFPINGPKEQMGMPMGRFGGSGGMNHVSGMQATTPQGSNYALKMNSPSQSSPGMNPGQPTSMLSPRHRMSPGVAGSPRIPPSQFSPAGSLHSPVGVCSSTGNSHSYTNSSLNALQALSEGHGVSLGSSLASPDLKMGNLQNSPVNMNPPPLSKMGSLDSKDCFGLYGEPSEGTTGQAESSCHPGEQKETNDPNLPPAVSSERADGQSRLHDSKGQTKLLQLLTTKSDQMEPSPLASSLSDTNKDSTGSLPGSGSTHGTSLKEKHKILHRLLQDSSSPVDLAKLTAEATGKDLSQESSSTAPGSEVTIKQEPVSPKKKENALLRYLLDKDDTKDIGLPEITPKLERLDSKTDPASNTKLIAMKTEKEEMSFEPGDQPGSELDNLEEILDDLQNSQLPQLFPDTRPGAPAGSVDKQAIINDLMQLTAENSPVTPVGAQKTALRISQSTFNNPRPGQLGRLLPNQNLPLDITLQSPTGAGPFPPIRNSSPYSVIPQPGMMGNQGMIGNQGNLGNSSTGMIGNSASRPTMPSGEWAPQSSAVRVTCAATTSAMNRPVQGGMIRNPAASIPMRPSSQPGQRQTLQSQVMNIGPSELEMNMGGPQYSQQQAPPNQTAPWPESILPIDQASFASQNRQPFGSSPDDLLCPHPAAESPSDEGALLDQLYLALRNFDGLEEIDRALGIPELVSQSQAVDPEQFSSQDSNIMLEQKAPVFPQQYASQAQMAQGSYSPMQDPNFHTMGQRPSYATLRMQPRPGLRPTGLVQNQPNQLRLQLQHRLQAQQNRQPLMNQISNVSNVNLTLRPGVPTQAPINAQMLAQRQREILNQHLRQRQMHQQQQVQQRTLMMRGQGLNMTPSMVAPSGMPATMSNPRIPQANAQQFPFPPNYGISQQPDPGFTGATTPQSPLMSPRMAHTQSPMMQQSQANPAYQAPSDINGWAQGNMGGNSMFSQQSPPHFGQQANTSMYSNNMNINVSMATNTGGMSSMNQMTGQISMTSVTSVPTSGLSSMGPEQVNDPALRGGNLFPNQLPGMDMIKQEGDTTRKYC
NCOA1 inh: human NCOA1 inhibition. AID 588354. Q15788. HEK293 GAL4-SRC1 luciferase reporter, luminescence. inhibition, % at 3.6 µM. actives 0.12% (n = 360,000);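 active = inhibition above the campaign mean plus 3 SD, with each screening campaign given its own cutoff, cut at about 60% in these data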
LRH-1 inv ag: NR5A2 inverse agonism in reporter assay | actives 0.13% (n = 360,000) | inhibition, % at 3.6 µM | HEK293T StAR-luciferase reporter, LRH-1 transfected, 24 h | O00482;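 active = inhibition above the mean inhibition of all tested compounds plus 3 SD, cut at about 73% in these data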
A number is an active result.

COC(=O)[C@]12C[C@H](CC(=O)NCCc3ccccc3OC)C(=O)N(Cc3cccc4ccccc34)C1=C[C@H](C(C)(C)C)O[C@@H]2C was read as SRC2 inh inactive.
Screening Cc1ccc(S(=O)(=O)/N=C2\C=C(Nc3ccc(O)cc3)C(=O)c3ccccc32)cc1 returned NCOA3 inh 91.7, Gli-Sufu antag 94.4, NCOA1 inh 90.5 and LRH-1 inv ag 95.3.
Screening COC(=O)c1ccccc1NC1=C/C(=N\S(=O)(=O)c2cccs2)c2ccccc2C1=O returned NCOA3 inh inactive, Gli-Sufu antag inactive, SRC2 inh inactive, NCOA1 inh inactive and LRH-1 inv ag inactive.
Screening CCCCCCCCNc1ncnc2ccccc12 returned NCOA3 inh inactive, Gli-Sufu antag 82, NCOA1 inh inactive and LRH-1 inv ag inactive.
Screening O=C(Cn1nnc(-c2ccccc2F)n1)Nc1ccc(F)cc1F returned SRC2 inh inactive.
c1ccc2c(-c3ccc4nncn4c3)cncc2c1 was read as NCOA3 inh 61.9, SRC2 inh 55.3, NCOA1 inh 63.9 and LRH-1 inv ag inactive.
For CC(=O)N(c1ccc(Cl)cc1)c1cn(C(C)=O)c2ccccc12 the results were NCOA3 inh inactive, Gli-Sufu antag inactive, SRC2 inh inactive, NCOA1 inh inactive and LRH-1 inv ag inactive.
CCN1CCN(C(=S)c2ccc(-c3ccccc3)cc2)CC1 was read as NCOA3 inh inactive, Gli-Sufu antag inactive, SRC2 inh 70.7, NCOA1 inh inactive and LRH-1 inv ag inactive.
Screening COc1ccc(/C=N/Nc2cc(C)nc3ccccc23)cc1 returned NCOA3 inh inactive, Gli-Sufu antag 55.0, SRC2 inh inactive, NCOA1 inh inactive and LRH-1 inv ag inactive.
For COC(=O)[C@]12C[C@H](CC(=O)NCCCCc3ccccc3)C(=O)N(CCc3ccc(OC)c(OC)c3)C1=C[C@H](C(C)(C)C)O[C@@H]2C the results were SRC2 inh inactive.
CN1Cc2nnn(Cc3ccccc3)c2-c2cc(N3CCCC3)ccc2S1(=O)=O was read as SRC2 inh inactive.
Screening CC(CCN1CCC(C(O)(c2ccccc2)c2ccccc2)CC1)Oc1ccc(OC(F)(F)F)cc1 (stereo not drawn) returned SRC2 inh inactive.
For CN(C)C(CNC(=O)c1cccc(S(=O)(=O)N2CCN(c3ccccc3)CC2)c1)c1ccccc1 (stereo not drawn) the results were NCOA3 inh inactive, Gli-Sufu antag inactive, SRC2 inh inactive, NCOA1 inh inactive and LRH-1 inv ag inactive.
CCc1ccccc1Nc1ncnc2ccccc12 was read as NCOA3 inh inactive, SRC2 inh inactive, NCOA1 inh inactive and LRH-1 inv ag inactive.
CCOC(=O)[C@H]1[C@H]2COc3ccc(C)cc3[C@@H]2N2C(=O)c3cc(OC)c(OC)cc3NC(=O)[C@@]12C was read as NCOA3 inh inactive, Gli-Sufu antag inactive, SRC2 inh inactive, NCOA1 inh inactive and LRH-1 inv ag inactive.
`Cc1cc(C)cc(C(=O)OCCN(C)C2CN(Cc3cn(Cc4ccccc4C(F)(F)F)nn3)S(=O)(=O)C2)c1` (stereo not drawn) gave SRC2 inh inactive.
For O=C(/C=C/Nc1ccccc1Br)c1ccccn1 the results were NCOA3 inh inactive, Gli-Sufu antag inactive, SRC2 inh 81.1, NCOA1 inh inactive and LRH-1 inv ag inactive.
Screening Cc1cc(C(=O)COC(=O)c2ccccc2O)c(C)n1Cc1cccs1 returned NCOA3 inh 86.7, Gli-Sufu antag 80.7, SRC2 inh 85.7, NCOA1 inh 89.8 and LRH-1 inv ag 93.9.
Screening COc1cccc(NC(=O)Nc2nc(-c3ccc(OC)c(OC)c3)cs2)c1 returned NCOA3 inh 71.8, Gli-Sufu antag inactive, SRC2 inh 75.2, NCOA1 inh 71.1 and LRH-1 inv ag inactive.
CC(C)CNc1cccc2c1S(=O)(=O)N(Cc1cn(Cc3cccc(C(F)(F)F)c3)nn1)Cc1ccccc1O2 was read as SRC2 inh inactive.
O=C1C(Nc2ccccc2)=C/C(=N/S(=O)(=O)c2cccs2)c2ccccc21 was read as NCOA3 inh 87.2, Gli-Sufu antag inactive, NCOA1 inh 85.2 and LRH-1 inv ag 79.3.
Screening CCC(=O)Nc1cccc(C(=O)/C=C/c2cc(Br)ccc2OC)c1 returned NCOA3 inh 79.3, Gli-Sufu antag inactive, SRC2 inh 64.0, NCOA1 inh inactive and LRH-1 inv ag 72.9.
Screening Cc1ccc[n+](CC(=O)Nc2cc(C(F)(F)F)ccc2Cl)c1 returned NCOA3 inh inactive, Gli-Sufu antag inactive, SRC2 inh inactive, NCOA1 inh inactive and LRH-1 inv ag inactive.
O=C(c1ccc(S(=O)(=O)N2CCCC2)cc1)N1CCCCCC1 was read as NCOA3 inh inactive, Gli-Sufu antag inactive, SRC2 inh inactive, NCOA1 inh inactive and LRH-1 inv ag inactive.
Cc1ccc2nc(-c3ccc(NC(=O)CSc4nnc(-c5cc(C)[nH]n5)n4N)cc3)sc2c1 was read as SRC2 inh inactive.
For Cc1ccc(NC2=C/C(=N/S(=O)(=O)c3cccs3)c3ccccc3C2=O)cc1 the results were NCOA3 inh 73.0, Gli-Sufu antag 60.3, SRC2 inh inactive, NCOA1 inh inactive and LRH-1 inv ag inactive.
Screening NS(=O)(=O)c1ccc(NC(=S)N2CCN(c3ccc(Cl)c(Cl)c3)CC2)cc1 returned NCOA3 inh inactive, Gli-Sufu antag 59.0, SRC2 inh inactive, NCOA1 inh inactive and LRH-1 inv ag inactive.
For COc1ccc(-c2c(Cc3ccccc3)nc(NC(=O)c3ccccc3F)n2C)cc1 the results were SRC2 inh inactive.
Cc1cc(/C=C2\Sc3ccccc3N2C)cc(C)[n+]1CC1CCCO1 (stereo not drawn) was read as NCOA3 inh inactive, Gli-Sufu antag 88.3, SRC2 inh inactive, NCOA1 inh inactive and LRH-1 inv ag inactive.
For O=C(O)c1cc(N/N=C/c2ccc3c(c2)OCO3)ccc1Cl the results were NCOA3 inh inactive, Gli-Sufu antag inactive, SRC2 inh inactive, NCOA1 inh inactive and LRH-1 inv ag inactive.
`O=C(NCCc1c[nH]c2ccccc12)c1cc([N+](=O)[O-])cc([N+](=O)[O-])c1` gave NCOA3 inh inactive, Gli-Sufu antag inactive, SRC2 inh inactive, NCOA1 inh inactive and LRH-1 inv ag inactive.
For COc1ccc(-n2c(C)c(C(C)=O)c3cc(O)ccc32)cc1 the results were NCOA3 inh inactive, Gli-Sufu antag inactive, SRC2 inh inactive, NCOA1 inh 67.9 and LRH-1 inv ag inactive.
Screening C[C@@H]1C[C@H]2O[C@@H]2/C=C\C=C\C(=O)Cc2cc(O)cc(O)c2C(=O)O1 returned SRC2 inh 55.
N=c1c2c(-c3ccccc3)c(-c3ccccc3)n(Cc3ccccc3)c2ncn1CCCn1ccnc1 was read as NCOA3 inh 66.9, Gli-Sufu antag inactive, SRC2 inh inactive, NCOA1 inh inactive and LRH-1 inv ag inactive.
`COc1ccc(S[C@]2(C(=O)N3CCCC3)CC(=O)N(c3ccccc3OC)[C@@H]2c2ccc(OC)cc2)cc1` gave SRC2 inh inactive.
`O=C(Nc1ccc(F)cc1F)C1CCN(c2nnc(-n3cccc3)s2)CC1` gave SRC2 inh inactive.
`Fc1ccc(-c2cn(-c3ccccc3)c3[n+]2CCS3)cc1` gave NCOA3 inh inactive, Gli-Sufu antag inactive, SRC2 inh inactive, NCOA1 inh inactive and LRH-1 inv ag inactive.
For Cc1ccc(/C=C2/Sc3ccccc3N(CC(=O)NCC3CCCO3)C2=O)cc1 (stereo not drawn) the results were NCOA3 inh inactive, Gli-Sufu antag inactive, NCOA1 inh inactive and LRH-1 inv ag inactive.
Screening Cc1nc(N/N=C/c2ccccn2)sc1C returned Gli-Sufu antag 58.5 and SRC2 inh inactive.

Compound activity as filed in PubChem BioAssay.
